Sampled rows, rich in hits. Any-hit rate of the full collection: about 1.1%.
OPRM1-OPRD1 inv = mu-delta opioid heterodimer inverse agonism. cell-based MOR-DOR heterodimer luminescence. inhibition, % at 9.3 µM. actives 0.21% (n = 340,000). AID 504357; in the data active = inhibition above about 22%, passing the limit was not always enough
MOR-DOR ag = agonists of human mu-delta opioid receptor heterodimerization | P35372+P41143 | cells, OPRM1-OPRD1 heterodimerization, luminescence | activation, % at 9.3 µM | actives 0.3% (n = 340,000)
HTR5A ag = counter-screen for OPRM1-OPRD1 agonists: human HTR5A agonism; HTR5A agonist assay, luminescence, cell-based; activation, % at 9.3 µM; actives 0.61% (n = 340,000); AID 504692; in the data active = activation mostly above about 9.5%, no sharp cut-off; inactive = mostly below about 7.6%
Target sequence (P47898 whole entry, looked up): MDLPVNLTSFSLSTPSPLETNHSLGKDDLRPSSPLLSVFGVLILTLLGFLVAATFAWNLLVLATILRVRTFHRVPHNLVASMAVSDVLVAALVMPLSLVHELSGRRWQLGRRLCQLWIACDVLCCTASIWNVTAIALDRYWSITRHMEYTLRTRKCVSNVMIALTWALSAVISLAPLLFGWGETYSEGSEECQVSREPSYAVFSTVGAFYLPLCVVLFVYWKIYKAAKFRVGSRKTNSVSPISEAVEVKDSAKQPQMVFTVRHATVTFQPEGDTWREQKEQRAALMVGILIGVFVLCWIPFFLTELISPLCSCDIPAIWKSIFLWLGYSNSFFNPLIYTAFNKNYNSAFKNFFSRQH
HTR5A inv ctr = counter-screen for OPRM1-OPRD1 inverse agonists: human HTR5A inverse agonism. P47898. HTR5A cell line, luminescence. inhibition, % at 9.3 µM. actives 0.083% (n = 340,000); in the data active = inhibition mostly above about 23%, no sharp cut-off; inactive = mostly below about 18%
MOR-DOR ag conf = confirmation of human OPRM1-OPRD1 heterodimerization agonists. cells, MOR-DOR heterodimerization, luminescence complementation. activation, % at 9.3 µM. actives 45% (n = 830). shares compounds with MOR-DOR ag
HTR5A ag ctr2 = counter-screen for OPRM1-OPRD1 agonists: human HTR5A agonism | shares compounds with MOR-DOR ag | HTR5A agonist counterscreen, cell luminescence | activation, % at 9.3 µM | actives 8% (n = 830) | AID 504905; in the data active = activation above about 17%
Hits are given with their value. Cut-off read from the data, not from the text of the source, unless noted: active = activation above about 18%; inactive = the rest.

Screening COc1ccc(C2Nc3ccccc3C(=O)N2Cc2ccco2)cc1COc1ccc(F)cc1 (stereo not given) returned OPRM1-OPRD1 inv inactive, MOR-DOR ag 38, HTR5A ag inactive, HTR5A inv ctr inactive, MOR-DOR ag conf 26 and HTR5A ag ctr2 inactive.
`Cc1ccc(-n2[nH]c(C)c(C=Nc3ccc4[nH]c(=O)[nH]c4c3)c2=O)cc1` gave OPRM1-OPRD1 inv inactive, MOR-DOR ag inactive, HTR5A ag inactive and HTR5A inv ctr inactive.
Screening COc1ccc(CN2CCc3c([nH]c4ccccc34)C2)c(OC)c1C returned OPRM1-OPRD1 inv inactive, MOR-DOR ag 69.5, HTR5A ag inactive, HTR5A inv ctr inactive, MOR-DOR ag conf 38.2 and HTR5A ag ctr2 inactive.
Screening CCC1CCCCN1CCN1C(=O)C2C(C(=O)Nc3ccc(OC)cc3)C3C=CC2(O3)C1C(=O)NC1CCCCC1 (stereo not given) returned OPRM1-OPRD1 inv inactive, MOR-DOR ag 34, HTR5A ag inactive, HTR5A inv ctr inactive, MOR-DOR ag conf inactive and HTR5A ag ctr2 inactive.
Screening CC(C)Cn1cnc2c(SCc3ccccc3)nc(N)nc21 returned OPRM1-OPRD1 inv inactive, MOR-DOR ag inactive, HTR5A ag inactive and HTR5A inv ctr inactive.
`O=C(c1ccc(Cn2c(=O)[nH]c3ccccc3c2=O)cc1)N1CCN(c2ccccn2)CC1` gave OPRM1-OPRD1 inv inactive, MOR-DOR ag inactive, HTR5A ag inactive and HTR5A inv ctr inactive.
For CC(CC(=O)N(CCC1=CCCCC1)c1c(N)n(Cc2ccccc2)c(=O)[nH]c1=O)c1ccccc1 (stereo not given) the results were OPRM1-OPRD1 inv inactive, MOR-DOR ag 39.1, HTR5A ag inactive, HTR5A inv ctr inactive, MOR-DOR ag conf 32.7 and HTR5A ag ctr2 inactive.
CCOc1[nH]n(-c2ccccc2)c(=O)c1C=Nc1ccccc1 was read as OPRM1-OPRD1 inv inactive, MOR-DOR ag inactive, HTR5A ag 12.6 and HTR5A inv ctr inactive.
Screening OCC1OC(n2cnc3c(SCc4ccccc4)nc(F)nc32)C(O)C1O (stereo not given) returned OPRM1-OPRD1 inv inactive, MOR-DOR ag inactive, HTR5A ag inactive and HTR5A inv ctr inactive.
For CN(C)C(CNC(=O)c1cccc(C(F)(F)F)c1)c1ccco1 (stereo not given) the results were OPRM1-OPRD1 inv inactive, MOR-DOR ag 18, HTR5A ag inactive, HTR5A inv ctr inactive, MOR-DOR ag conf 45 and HTR5A ag ctr2 inactive.
COCC(=O)OC1CCn2c1nc1c2C(=O)C(C)=C(NC(C)=O)C1=O (stereo not given) was read as OPRM1-OPRD1 inv inactive, MOR-DOR ag 23, HTR5A ag inactive, HTR5A inv ctr inactive, MOR-DOR ag conf inactive and HTR5A ag ctr2 inactive.
For COCCOC(=O)c1c(C)n(C)c2ccc(OC(=O)c3c(OC)cccc3OC)cc12 the results were OPRM1-OPRD1 inv inactive, MOR-DOR ag inactive, HTR5A ag 10.7 and HTR5A inv ctr inactive.
`CCCCCN1CN(S(=O)(=O)c2cccs2)c2nc3ccccc3nc21` gave OPRM1-OPRD1 inv inactive, MOR-DOR ag inactive, HTR5A ag inactive and HTR5A inv ctr inactive.
`O=C(O)c1cccc(NC2=C(Cl)C(=O)c3ccccc3C2=O)c1` gave OPRM1-OPRD1 inv inactive, MOR-DOR ag 22, HTR5A ag inactive, HTR5A inv ctr inactive, MOR-DOR ag conf inactive and HTR5A ag ctr2 inactive.
`CN(C)S(=O)(=O)c1ccc(-c2csc(N/N=C/c3ccco3)n2)cc1` gave OPRM1-OPRD1 inv inactive, MOR-DOR ag inactive, HTR5A ag inactive and HTR5A inv ctr inactive.
For Cc1ccc2c(Cl)c(Cc3ccccc3)c(=S)[nH]c2n1 the results were OPRM1-OPRD1 inv inactive, MOR-DOR ag 21, HTR5A ag inactive, HTR5A inv ctr inactive, MOR-DOR ag conf 35 and HTR5A ag ctr2 inactive.
Screening Cc1cc(C(C)(C)C)cc(C)c1Cn1c2[n+](c3ccc(C(F)(F)F)cc31)CCCCC2 returned OPRM1-OPRD1 inv inactive, MOR-DOR ag inactive, HTR5A ag 11.2 and HTR5A inv ctr inactive.
Screening COc1ccc(C(C)NCCC(c2ccc(OC(C)C)cc2)c2ccccc2OC)cc1 (stereo not given) returned OPRM1-OPRD1 inv inactive, MOR-DOR ag 23, HTR5A ag inactive, HTR5A inv ctr inactive, MOR-DOR ag conf 37 and HTR5A ag ctr2 inactive.
For COC(=O)C1=C(C)N(Cc2ccccc2)C(=NCCc2c[nH]c3ccccc23)N[C@H]1c1cccc(C(F)(F)F)c1 the results were OPRM1-OPRD1 inv inactive, MOR-DOR ag 22, HTR5A ag inactive, HTR5A inv ctr inactive, MOR-DOR ag conf inactive and HTR5A ag ctr2 inactive.
COc1ccccc1CC(NC(C)=O)C(=O)N1CCN(C(=O)c2cccs2)CC1 (stereo not given) was read as OPRM1-OPRD1 inv inactive, MOR-DOR ag inactive, HTR5A ag inactive and HTR5A inv ctr inactive.
`O=c1[nH]c2ccccc2cc1CN(Cc1ccco1)S(=O)(=O)c1ccccc1` gave OPRM1-OPRD1 inv inactive, MOR-DOR ag inactive, HTR5A ag inactive and HTR5A inv ctr inactive.
Screening CCOC(=O)C1(CCc2ccccc2)CCN(Cc2c(O)cccc2OC)CC1 returned OPRM1-OPRD1 inv inactive, MOR-DOR ag 292, HTR5A ag inactive, HTR5A inv ctr inactive, MOR-DOR ag conf inactive and HTR5A ag ctr2 inactive.
`O=C1N(c2ccccc2C(F)(F)F)O[C@@]1(c1ccccc1)C1CCCCC1` gave OPRM1-OPRD1 inv inactive, MOR-DOR ag inactive, HTR5A ag inactive and HTR5A inv ctr inactive.
COc1ccc(S(=O)(=O)/N=C2\C=C(Nc3ccc(O)cc3)C(=O)c3ccccc32)cc1 was read as OPRM1-OPRD1 inv inactive, MOR-DOR ag 21, HTR5A ag inactive, HTR5A inv ctr inactive, MOR-DOR ag conf inactive and HTR5A ag ctr2 inactive.
`Cc1ccc2nc(-c3ccccc3)cc(C(=O)NCC(c3ccco3)N(C)C)c2c1` (stereo not given) gave OPRM1-OPRD1 inv inactive, MOR-DOR ag 36, HTR5A ag inactive, HTR5A inv ctr inactive, MOR-DOR ag conf inactive and HTR5A ag ctr2 inactive.
Screening CC(C)(C)NCCC(O)c1cc(C(F)(F)F)nc2c(C(F)(F)F)cccc12 (stereo not given) returned OPRM1-OPRD1 inv inactive, MOR-DOR ag inactive, HTR5A ag inactive and HTR5A inv ctr inactive.
For Cc1cccc(CC(Cc2nc3ccccc3[nH]2)c2nc3ccccc3[nH]2)c1 (stereo not given) the results were OPRM1-OPRD1 inv inactive, MOR-DOR ag 18, HTR5A ag inactive, HTR5A inv ctr inactive, MOR-DOR ag conf inactive and HTR5A ag ctr2 inactive.
Screening CCOc1ccc(C2/C(=C(\O)c3cccc(OC)c3)C(=O)C(=O)N2c2ccccn2)cc1OC (stereo not given) returned OPRM1-OPRD1 inv inactive, MOR-DOR ag inactive, HTR5A ag inactive and HTR5A inv ctr inactive.
Screening O=C(COC(=O)c1cc([N+](=O)[O-])ccc1NCCO)Nc1cccnc1Cl returned OPRM1-OPRD1 inv inactive, MOR-DOR ag inactive, HTR5A ag inactive and HTR5A inv ctr inactive.
For O=C(NC(=S)Nc1ccc(O)cc1)c1ccccc1Cl the results were OPRM1-OPRD1 inv inactive, MOR-DOR ag inactive, HTR5A ag inactive and HTR5A inv ctr inactive.

Screening data from PubChem BioAssay.
